This assay addresses Diacylglycerol lipase-beta (Homo sapiens) (UniProt Q8NCG7). The assay is described as follows: DAGLB lipase inhibitors, retest, confirmation, biochemical, fluorescence, HEK293T membranes (AID 504445).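 Further: 0% = DAGLB with DMSO and 100% = wells lacking DAGLB enzyme.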 As to conditions: HEK293T DAGLB membrane lysate, EnzChek fluorogenic substrate; at 5.17 µM; stronger effect = higher value.

Structures are written as SMILES. Some of the results follow. A number with no mark means an inactive call. Activity calls are given as the source filed them.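 How the source made its calls: active means mean inhibition over triplicate wells above a set limit taken from the primary lipase screen (cut at about 34% in these data); inactive means the rest.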

Sequence of Diacylglycerol lipase-beta (Homo sapiens) (Q8NCG7 whole entry, looked up): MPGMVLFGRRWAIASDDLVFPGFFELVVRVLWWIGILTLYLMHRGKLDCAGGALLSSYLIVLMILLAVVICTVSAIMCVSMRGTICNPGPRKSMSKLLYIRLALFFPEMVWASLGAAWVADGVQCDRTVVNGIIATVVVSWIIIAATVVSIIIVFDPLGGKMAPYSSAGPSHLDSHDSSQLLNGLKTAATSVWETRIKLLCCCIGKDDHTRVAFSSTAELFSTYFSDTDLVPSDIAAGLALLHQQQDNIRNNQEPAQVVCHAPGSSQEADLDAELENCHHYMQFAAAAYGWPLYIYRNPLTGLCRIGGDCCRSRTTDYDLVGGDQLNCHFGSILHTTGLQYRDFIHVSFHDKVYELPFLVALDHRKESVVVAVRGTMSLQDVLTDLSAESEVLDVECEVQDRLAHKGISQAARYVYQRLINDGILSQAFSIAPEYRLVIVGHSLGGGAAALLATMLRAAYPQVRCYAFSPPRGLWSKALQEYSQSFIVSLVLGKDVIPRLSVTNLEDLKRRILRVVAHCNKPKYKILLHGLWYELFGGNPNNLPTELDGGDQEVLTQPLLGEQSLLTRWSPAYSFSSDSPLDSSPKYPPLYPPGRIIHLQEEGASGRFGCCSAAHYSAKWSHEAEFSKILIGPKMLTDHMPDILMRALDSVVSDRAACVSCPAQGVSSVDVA

`Cc1ccc(S(=O)(=O)/N=C2\C=C(NS(=O)(=O)c3ccc(C)cc3)C(=O)c3ccccc32)cc1`: the inhibition (commonly how much of the control response was suppressed) is 18.2%. Take `COc1ccc(Br)cc1/C=N/Nc1ccc(S(=O)(=O)Nc2ccccc2C(=O)O)cc1[N+](=O)[O-]`: the inhibition was 27.4%. On to `Cc1oc2cc([N+](=O)[O-])c(O)c([N+](=O)[O-])c2c1C(=O)c1ccc(Br)cc1`, for which the inhibition is 49.9% (active). Consider `COc1cccc(/C=N/Nc2ccc(S(=O)(=O)Nc3ccccc3C(=O)O)cc2[N+](=O)[O-])c1O`, for which the inhibition is 49.7% (active).

Consider `O=C(Oc1cccc(N2C(=O)C3C4c5ccccc5C(c5ccccc54)C3C2=O)c1)c1ccco1` (configuration not stated), for which the inhibition was 31.9%.

As for `Cc1ccc(/C=N/NC(=O)C(NC(=O)c2ccccc2)c2n[nH]c(=O)c3ccccc23)cc1` (configuration not stated), the inhibition was 27.9%. In the case of `O=C(NNc1c2ccccc2nc2ccccc12)c1cc2ccccc2cc1O` it was 63.4% (active).
